Compound activity from PubChem.
DT40 TDP1 no CPT: qHTS for Inhibitors of human tyrosyl-DNA phosphodiesterase 1 (TDP1): qHTS in cells in absence of CPT; 420,000 compounds, 15% hits; Potency, µM (doses to about 46.2 µM), for the others: at the highest dose activity change, negative = growth inhibition, actives largely listed as inhibitors; DT40 Tdp1-/- hTDP1 cells, no CPT, ATP luminescence, 48 h; note: potency is the fitted concentration of half-maximal effect; % is set by controls: 0 for no effect and ±100 for the full control effect; nearly all actives have a fitted effect of over 55% in size
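Compound effects on proliferation are scored in DT40 Tdp1-/-;hTDP1 cells in the absence of CPT. ATP levels (CellTiter-Glo luminescence) are recorded after a ≥48 hr, 37 °C incubation.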
DT40 TDP1 CPT: DT40-hTDP1 cell growth loss with CPT. chicken DT40 Tdp1-/-;hTDP1 cells + 20 nM CPT, ATP luminescence, 48 h. Potency, µM (doses to about 46.2 µM), for inactives: at the top dose activity change, negative = growth inhibition, hits mostly inhibitors. 420,000 compounds, 12% hits. AID 686979; note: potency is the fitted concentration of half-maximal effect; % is set by controls: 0 for no effect and ±100 for the full control effect; nearly all actives have a fitted effect of over 55% in size
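Cell growth measured by CellTiter-Glo luminescence after a minimum 48 h, 37 C compound exposure with 20 nM CPT in Tdp1-knockout DT40 cells stably expressing hTDP1, seeded 400/well; qHTS titration format.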
IL1B secr inh: inflammasome signaling inhibition, IL-1 beta readout; THP-1 LPS/ATP IL-1B secretion, AlphaLISA, 16 h; active compounds read low; activity change, % at 57.5 µM; 360,000 compounds, 4.7% hits; AID 743279; in the data active = activity change below about -50%; inconclusive = mostly about -30% to -49%; note: % is set by controls: 0 for no effect and ±100 for the full control effect
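THP-1 cells pretreated 1 hr with compounds (up to 57.5 uM final), then stimulated with LPS (250 ng/mL final) plus ATP (1.25 mM final); secreted IL-1B measured by AlphaLISA after 16 hr, decreased signal indicating inhibition.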
HepG2 viability: HepG2 cytotoxicity, counter-screen for TGF-b inhibitors; HepG2 CAGA-GFP viability, ATP luminescence, 18 h; Potency, µM (titrated, usually from 46.1 µM), for the others: at the highest dose activity change, negative = cytotoxicity, most hits filed as cytotoxic; 410,000 compounds, 0.76% hits; AID 588856; note: potency is the fitted concentration of half-maximal effect
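CellTiter-Glo luminescence gave cytotoxicity after 18 hours at 37 degrees C. The cells were HepG2 CAGA-GFP in 1% FBS DMEM, stimulated with 500 pg/mL TGF-beta after compound addition. %Activity was normalised to no-cell wells (complete cell-killing) and DMSO (no toxicity), and curves were fitted and classified.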
TGFb SMAD3 inh: inhibitors of TGF-b signaling | Potency, µM (series often up to 46.1 µM), for the others: top-dose activity, negative = inhibition, usual class: inhibitors | 410,000 compounds, 1.2% hits | HepG2 CAGA-GFP TGF-b/SMAD3 reporter, GFP fluorescence, 18 h; TGF-beta stimulated, 500 pg/mL final; note: potency is the fitted concentration of half-maximal effect; % is set by controls: 0 for no effect and ±100 for the full control effect; nearly all actives have a fitted effect of over 65% in size
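First, reporter cells (HEPG2 CAGA-GFP) rested 2 h at 37 degrees C. Next, compounds were pinned in and TGF-beta added to 500 pg/mL final. After 18 h, GFP was imaged per cell and summed per well.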
TDP1 inh: inhibitors of human tyrosyl-DNA phosphodiesterase TDP1 | Potency, µM (doses to about 130 µM), for the others: at the highest dose activity change, negative = inhibition, most hits filed as inhibitors | recombinant TDP1, AlphaScreen DNA substrate cleavage | AID 485290 | 350,000 compounds, 0.28% hits; note: potency is the fitted concentration of half-maximal effect; % is set by controls: 0 for no effect and ±100 for the full control effect; nearly all actives have a fitted effect of over 40% in size
Target sequence (Q9NUW8 whole entry, looked up): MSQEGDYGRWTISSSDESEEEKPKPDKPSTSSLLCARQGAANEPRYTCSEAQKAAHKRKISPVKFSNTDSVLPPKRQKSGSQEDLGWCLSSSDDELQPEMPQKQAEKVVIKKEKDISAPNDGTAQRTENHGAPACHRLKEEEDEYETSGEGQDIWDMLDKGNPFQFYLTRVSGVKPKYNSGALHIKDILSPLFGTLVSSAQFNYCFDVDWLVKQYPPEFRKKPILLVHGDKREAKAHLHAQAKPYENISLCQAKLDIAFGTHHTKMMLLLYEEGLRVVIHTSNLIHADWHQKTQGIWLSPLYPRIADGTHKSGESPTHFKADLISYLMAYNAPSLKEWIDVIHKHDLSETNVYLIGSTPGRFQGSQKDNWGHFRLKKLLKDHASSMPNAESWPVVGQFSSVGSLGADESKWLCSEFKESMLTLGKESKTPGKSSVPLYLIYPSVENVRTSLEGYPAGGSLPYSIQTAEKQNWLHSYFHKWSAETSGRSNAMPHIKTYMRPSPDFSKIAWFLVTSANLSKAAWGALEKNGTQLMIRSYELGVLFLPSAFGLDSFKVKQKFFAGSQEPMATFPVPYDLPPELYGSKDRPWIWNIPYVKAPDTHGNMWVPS
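Steps: enzyme plus compound, 15 min RT; add biotin/phosphotyrosine-FITC oligonucleotide (15 nM final), react 5 min; add donor/acceptor beads (10 ug/ml final), 10 min; read AlphaScreen. Tdp1 at 1 nM final.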
Active calls of the source: *; ? = inconclusive; nt = not tested or not shown; [ ] = remark or other dose. Sampled rows, rich in hits. Any-hit rate of the full collection: about 19%. Unless noted, calls come from the whole dose curve; as a rule, active = well fitted curve in the direction sought with a large enough effect; inconclusive = small, poorly fitted or top-dose-only effect, or another doubt; inactive = no such curve, though single readings can be large; an effect the other way counts as inactive or inconclusive.

SMILES | DT40 TDP1 no CPT | DT40 TDP1 CPT | IL1B secr inh | HepG2 viability | TGFb SMAD3 inh | TDP1 inh
Cc1nc(Cl)sc1C(=O)Nc1cccc(Cl)c1 | -1% | -20% | -56* | 14% | 8% | nt
COc1cc2ccccc2cc1C(=O)Nc1ccc(O)cc1 | ? | -30% | 0 | -28% | ? | -4%
CCc1nnc(NC(=O)CSc2ccc(-c3nc4ccc(C)cc4[nH]3)cn2)s1 | ? | ? | 8 | -41% | -24% | 5%
COc1ccc(-c2cn3c(C)c(C(=O)N4CCN(c5ccccc5)CC4)sc3n2)cc1 | ? | ? | 2 | 42% | 15% | nt
COc1ccc2c(c1)c(=O)c(S(=O)(=O)c1ccc(C)c(C)c1)cn2CC(=O)Nc1ccccc1 | ? | -21% | nt | -12% | 2% | 4%
Cc1ccc(-c2csc(NC(=O)COc3ccc(N(C)S(=O)(=O)c4ccc(C)cc4)cc3)n2)cc1 | 18µM* | 15µM* | -8 | -2% | ? | 4%
Cc1cc(C)n(C(C)CC(=O)NCc2ccccc2C)n1 (configuration not stated) | -11% | -15% | nt | 0% | 2% | 5%
CCOc1ccc(S(=O)(=O)c2c(C(=O)c3ccc(C)c(C)c3)cnc3ccccc23)cc1 | 15µM* | 16µM* | nt | -15% | 15% | 3%
COc1ccc(-c2nc3ccc(Br)cn3c2Cc2cccc(F)c2)cc1OC | ? | ? | -14 | -19% | ? | nt
COc1ccccc1CNS(=O)(=O)c1ccc(-c2cc(C)no2)cc1 | 0.58µM* | 0.58µM* | 51 | -14% | ? | 0%
CCOC(=O)c1ccc(NC(=O)CC2C(=O)N(c3ccc(F)cc3)C(=O)N2Cc2cccnc2)cc1 (configuration not stated) | 15µM* | 18µM* | nt | 3% | 15% | 3%
O=C(NCCCNC(=O)c1ccccn1)c1ccc(F)cc1 | -2% | -21% | 7 | -13% | 0% | nt
Nc1nc(N)c2cc(Sc3ccc4ccccc4c3)ccc2n1 | 8.2µM* | 18µM* | ? | -179% | 11µM* | 6%
COc1ccc(Cl)cc1NC(=O)CSc1nc(-c2ccco2)cc(C(F)(F)F)n1 | 16µM* | 18µM* | nt | -7% | ? | -3%
CCN=C1S/C(=C\c2sccc2C)C(=O)N1CC | ? | ? | -11 | -2% | -8% | -6%
COc1cn(-c2ccccc2)nc1C(=O)NCc1ccccc1 | -19% | -27% | ? | 2% | -1% | 8%
O=C1Nc2ccccc2-n2nnnc2C1N1CCN(c2ccccn2)CC1 (configuration not stated) | -10% | 0% | -1 | nt | nt | nt
CCS(=O)(=O)N1CCC(C(=O)Nc2ccc(C(C)=O)cc2)CC1 | 10% | 0% | 0 | 1% | 16% | nt
CCC[C@@H]1C[C@@H](C(=O)N[C@@H]([C@H]2O[C@H](SC)[C@H](O)[C@@H](O)[C@H]2O)[C@@H](C)O)N(C)C1 | -3% | -13% | nt | nt | nt | 4%
CCOC(=O)c1sc2nc3c(SCC(=O)O)cc(C(=O)c4cc(F)ccc4O)cn3c(=O)c2c1C | -12% | -10% | 14 | -21% | 0% | 35µM*
CN1/C(=C\C(=S)NC(=O)c2ccccc2Cl)C(C)(C)c2ccccc21 | 4.6µM* | 7.3µM* | -54* | -12% | -22% | 11%
Cc1cccc(Nc2nc(-c3ccc(O)cc3O)cs2)n1 | ? | 13% | -90* | -27% | ? | 12%
CCc1ccc(NC(=O)CC2C(=O)N(c3ccc(Cl)cc3)C(=O)N2C2CCCC2)cc1 (configuration not stated) | 18µM* | ? | nt | -39% | ? | 6%
CC(=O)N=C1C=CC(=CN(O)C(C)(C)Cc2ccccc2)C=C1 | -24% | -11% | 11 | -15% | 5% | -4%
Oc1nc(Nc2cccc(Cl)c2)sc1/C=C1\C=Nc2ccccc21 | ? | ? | ? | -68% | ? | 8%
SMILES | DT40 TDP1 no CPT | DT40 TDP1 CPT | IL1B secr inh | HepG2 viability | TGFb SMAD3 inh | TDP1 inh
CNCCOc1ccc(Cl)c(Cl)c1 | 16µM* | ? | -24 | -12% | -8% | -6%
CCCCC(=O)OC1=C(C(C)=O)N(Cc2ccccc2)S(=O)(=O)c2ccccc21 | ? | ? | nt | 1% | 0% | -2%
CC[n+]1c(C)cc2c(sc3ccccc32)c1C | 2.9µM* | 12µM* | 6 | -17% | ? | 6%
CCSC1=NC2(CCN(C(=O)NC3CCCCC3)CC2)N=C1c1ccc(C)c(C)c1 | -1% | -7% | nt | 1% | -2% | 3%
CCOC(=O)c1ccc(NC(=S)Nc2ccccn2)cc1 | 15µM* | ? | -1 | -8% | -12% | 0%
Cc1cc2ccc3ccccc3c2cc1CN(C)C | ? | ? | nt | -39% | 16µM* | 8%
Cc1nc(Cl)sc1C(=O)Nc1ccc(Cl)cc1 | -7% | -2% | -6 | 13% | -9% | 1%
COc1ccc(CCNC(=O)CCCCn2c(=O)c3ccccc3n(CC(=O)Nc3ccc(C)cc3C)c2=O)cc1OC | -22% | -27% | nt | 3% | 0% | 5%
CN(C)CCCNc1oc(-c2ccccc2Cl)nc1S(=O)(=O)c1ccccc1 | ? | ? | -27 | -29% | 0% | 4%
O=C(NC1CCCC1)C(c1ccccn1)N(C(=O)c1csnn1)C1CCCCC1 (configuration not stated) | ? | 21µM* | 37 | -35% | 0% | 0%
CCN(Cc1ccccc1)Cc1c(O)ccc2oc(C)c(C(=O)Nc3ccc(C)cc3C)c12 | 7.3µM* | 7.3µM* | nt | -46% | ? | 7%
CCOC(=O)c1cccc(NS(=O)(=O)c2cc3[nH]c(=O)c(=O)[nH]c3cc2C)c1 | 5% | -3% | nt | -12% | -7% | 7%
CSc1c(SCc2ccccc2)cnn(-c2ccccc2)c1=O | ? | ? | -98* | -21% | -8% | -5%
Cc1ccc(-n2ccnc(NCc3ccccc3)c2=O)cc1C | ? | ? | nt | -11% | ? | 5%
